Measured values as given in PubChem BioAssay (NCI).
Where “and” joins values, the source holds several entries; their conditions need not be identical. Equal entries are not always repeated. This is part of a sample that, as a whole, favours compounds with a hit. Of some 83,000 tested, about 20% had one in any assay.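 Step 1: grow cells in 96-well plates. Step 2: add test compound at a single concentration. Step 3: incubate 48 h. Step 4: record percent growth.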 Calls of active or inactive are those of the source. The calls were made as follows: active = growth percent below 10; inactive = the rest.

The compounds below were run on MDA-MB-468 breast (assay: NCI-60 one-dose screen, 48 h (100 = growth as untreated, 0 = no growth, -100 = all killed)). Conditions: 10 µM unless noted.
For `C/C(=C\c1ccn(-c2ccccc2N)n1)[C@@H]1C[C@@H]2O[C@]2(C)CCC[C@H](C)[C@H](O)[C@@H](C)C(=O)C(C)(C)[C@@H](O)CC(=O)O1`, the growth was 0% (active). With `CCC1(C(C)C)C(=O)NC(=S)NC1=O` the growth was 89.9% (inactive). In the case of `O=C(N/N=C\c1ccc(N(CCCl)CCCl)cc1)c1cccc([N+](=O)[O-])c1`, the growth is reported as 68.1% (inactive). In the case of `S=P(Nc1ccccc1)(Nc1ccccc1)c1ccccc1`, the growth is reported as 127% (inactive). In the case of `CC1(C)C(C(=O)c2cn(CCCCF)c3ccccc23)C1(C)C`, the growth is reported as 103% (inactive). In the case of `COc1cccc2c1C(=O)c1c(O)c3c(c(O)c1C2=O)CC(O)(/C(C)=N/NC(=O)CCC(=O)N/N=C(\C)C1(O)Cc2c(O)c4c(c(O)c2C(OC2CC(N)C(O)C(C)O2)C1)C(=O)c1c(OC)cccc1C4=O)CC3OC1CC(N)C(O)C(C)O1` (centres undefined), the growth is reported as -35.7% [5 µM] (active). With `c1ccc2nc(OCCN3CC3)ccc2c1` the growth was 69.3% (inactive). With `COc1cc(C=C2c3ccccc3C(=O)c3ccccc32)ccc1OCCCCOc1cc2c(cc1OC)C(=O)N1CCCC1C=N2` (centres undefined) the growth was -75.4% (active). For `CC(=O)C(N)Cc1ccccc1` (centres undefined), the growth was 97% (inactive). In the case of `C/C=C/CC(C)C(O)[C@H](NC(=O)[C@@H]1CCCN1C(=O)C(C)(C)NC(=O)CCCCCCCCC)C(=O)N[C@@](C)(CC)C(=O)N[C@@H](CCC(N)=O)C(=O)N[C@H](CCC(N)=O)C(=O)NC(C)(C)C(=O)N[C@@](C)(CC)C(=O)N[C@@H](CCC(N)=O)C(=O)N[C@H](CC(C)C)C(=O)N[C@H](CO)CC(C)C` (some centres undefined), the growth is reported as 99.2% (inactive) and -78.2% (active). With `Cn1cc(C(=O)C[n+]2ccccc2)c2ccccc21` the growth was 88% (inactive). For `CN1C(=O)[C@]23SSC1(C)C(=O)N2[C@H]1Nc2ccccc2C1([C@@]12c4ccccc4N[C@@H]1N1C(=O)C4(C)SS[C@]1(C(=O)N4C)[C@H]2O)[C@@H]3O` (some centres undefined), the growth was -88.9% (active). With `Fc1ccc2c(c1)c(-c1nc(-c3c[nH]c4ncccc34)cs1)cn2CCN1CCOCC1` the growth was 43.8% (inactive). For `CCC1(NC(=O)c2cc(F)c(F)c(F)c2F)C(=O)NC(=O)N(C(C)C)C1=O` (centres undefined), the growth was 95.2% (inactive). `NC1CC2CCCCC2CC1(O)c1ccccc1` (centres undefined) was tested, and the growth was 98.2% (inactive). In the case of `CC[C@H](C)[C@@H]([C@@H](CC(=O)N1CCC[C@H]1[C@H](OC)[C@@H](C)C(=O)N[C@H](C)[C@@H](O)c1ccccc1)OC)N(C)C(=O)[C@@H](NC(=O)[C@@H](NC)C(C)C)C(C)C`, the growth is reported as 37% (inactive). With `CCCCN1CCCC[C@@H]1C(=O)N[C@H](C(=O)N(C)[C@H](C[C@@H](OC(C)=O)c1nc(C(=O)NC2CCC(C(=O)OC)CC2)cs1)C(C)C)C(C)C` (some centres undefined) the growth was 17.4% (inactive). For `Brc1ccc2c(c1)c(-c1nc(-c3c[nH]c4ncccc34)cs1)cn2CCN1CCOCC1`, the growth was 34.2% (inactive). `C[S+]1C=Cc2ccccc2C1c1ccc(Cl)cc1` (centres undefined) was tested, and the growth was -40.7% (active). `COC(C)(C)CCC[C@H](C)C/C=C/C(C)=C/C(=O)OC(C)C` was tested, and the growth was 86.7% (inactive). `CCOC(=O)N[C@H]1CCc2c(Br)c(OC)c(OC)c(OC)c2-c2ccc(SC)c(=O)cc21` was tested, and the growth was -14.7% (active). For `O=[N+]([O-])c1cc(Br)c(O)c(Br)c1`, the growth was 99.4% (inactive). `CC(=O)OCC1O[C@@H]([S-])C(OC(C)=O)[C@H](OC(C)=O)[C@@H]1OC(C)=O.[Au+].c1ccc(CN2[CH-]N(Cc3ccccc3)C(c3ccccc3)=C2c2ccccc2)cc1` was tested, and the growth was -61.7% (active). `C/C=C/CC(C)C(O)[C@H](NC(=O)[C@@H]1CCCN1C(=O)C(C)(C)NC(=O)CCCCCCCCC)C(=O)N[C@@](C)(CC)C(=O)N[C@@H](CCC(N)=O)C(=O)N[C@H](CCC(N)=O)C(=O)NC(C)(C)C(=O)NC(C)(C)C(=O)N[C@@H](CCC(N)=O)C(=O)N[C@H](CC(C)C)C(=O)N[C@H](CO)CC(C)C` (some centres undefined) was tested, and the growth was -53.4% (active) and 16.1% (inactive). With `N#Cc1ccc(Cl)cc1` the growth was 123% (inactive). `CN(C)C(=O)Oc1ccc(Br)cc1` was tested, and the growth was 98.6% (inactive). For `N#CCCc1ccccc1`, the growth was 101% (inactive). For `Nc1nnnc2nc[nH]c12`, the growth was -11.9% (active). In the case of `NC(Cc1ccc(O)cc1)C(=O)N/N=C/c1ccc(N(CCCl)CCCl)cc1` (centres undefined), the growth is reported as 19.7% (inactive). In the case of `O=C(O)c1ccc([S-])cc1.[Au+].c1ccc(CN2[CH-]N(Cc3ccccc3)C(c3ccccc3)=C2c2ccccc2)cc1`, the growth is reported as -63.2% (active). `NC(=O)C(Br)c1ccccc1` (centres undefined) was tested, and the growth was 57.5% (inactive). For `[Au+].[N-]=C=O.c1ccc(CN2[CH-]N(Cc3ccccc3)C(c3ccccc3)=C2c2ccccc2)cc1`, the growth was 72.7% (inactive). In the case of `N#Cc1nc(-c2ccccc2)oc1N1CCC(S(=O)(=O)F)CC1`, the growth is reported as 110% (inactive). With `CN1C(=O)N[C@H]2[C@@H]3NC(=O)c4ccc(Br)n4[C@@H]3C[C@]21O` the growth was -50.6% (active). For `C=CCn1cc(C=C2C(=O)N(C)C(=O)N(C)C2=O)c2ccccc21`, the growth was -35.5% (active). With `Cc1ccc(S(=O)(=O)C(Cl)(Cl)Cl)cc1` the growth was 99.8% (inactive). In the case of `CCCN1C(=O)NC(=O)C(CC)(N2C(=O)c3c(F)c(F)c(F)c(F)c3C2=O)C1=O` (centres undefined), the growth is reported as -50.8% (active). For `O=P1(NCCCl)OCCCN1CCCl` (centres undefined), the growth was 99.1% (inactive). With `NC(N)=NC(N)=Nc1ccc(Cl)cc1` the growth was 111% (inactive).
